Compounds without any hit were thinned out: in the full panel of roughly 83,000, 20% have a hit.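 The test compound was applied at a single concentration to cells in 96-well plates for 48 hours, and percent growth was recorded.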 The source made the active and inactive calls. How the source made its calls: active means growth percent below 10; inactive means the rest.
system: A549/ATCC NSCLC; assay: NCI-60 one-dose screen, 48 h (100 = growth as untreated, 0 = no growth, -100 = all killed); details: 10 µM unless noted

Row | Structure (SMILES) | growth
1 | COc1ccc(-c2cc(NC(=O)Nc3ccc4ncsc4c3)no2)cc1 | 103% (inactive)
2 | CCN(CC)c1ccc(-c2cc(-c3cc(OC)c(OC)c(OC)c3)nc(N3CCOCC3)c2C#N)cc1 | 21.5% (inactive)
3 | CC1=CC(=NN=c2cc(C)n([O-])c(C)c2)C=C(C)[N+]1=O | 87.4% (inactive)
4 | Cc1ccc2oc(=O)cc(C3c4ccc([nH]4)C(c4cc(=O)oc5ccc(C)cc45)c4ccc([nH]4)C(c4cc(=O)oc5ccc(C)cc45)c4ccc([nH]4)C(c4cc(=O)oc5ccc(C)cc45)c4ccc3[nH]4)c2c1 (configuration not stated) | -24.6% (active)
5 | COc1cc2c(cc1-c1c(C)noc1C)ncc1nc(C3CCOCC3)n([C@@H](C)COC(F)F)c12 | 42.4% (inactive)
6 | Cc1[nH]c(-c2cc(N)ccc2Cl)c2c1C(=O)CCCC2 | 45.2% (inactive)
7 | O=S(=O)(Nc1ccc(Br)c(Cl)c1)c1ccc(-c2cnc(C3CC3)o2)cc1 | 24.9% (inactive)
8 | C=CC(=O)Nc1cccc(-c2nc(SC)nc(NCCN3CCOCC3)c2C#N)c1 | 101% (inactive)

system: 786-0 renal; assay: as above; details: 10 µM unless noted

Row | Structure (SMILES) | growth
9 | Cc1ccc(-c2onc3c(=O)[nH]nc(-c4ccccc4)c23)cc1 | 37.1% (inactive)
10 | O=C1CSC(=S)N1CCc1ccc(O)cc1 | 40% (inactive)
11 | CNC(=O)c1cc(Oc2ccc(NC(=O)Nc3ccc(Cl)c(OC(F)(F)F)c3)c(F)c2)ccn1 | 58% (inactive)
12 | N#C/C(=C\c1ccc(-c2ccc(Cl)c(Cl)c2)o1)c1nc(-c2ccco2)cs1 | 110% (inactive)
13 | O=S(=O)(Nc1ccc(OC(F)F)cc1)c1ccc(-c2cnc(C3CC3)o2)cc1 | 84% (inactive)
14 | O=C1Nc2cc(-c3ccc(O)cc3)ccc2/C1=C/c1ccc[nH]1 | 10.9% (inactive)
15 | CON1C(=O)CC[C@]2(C)[C@H]3CC[C@@H]4C([C@@]5(C)CCC(=O)O5)CC[C@@]4(C)[C@]3(C)CC[C@H]2C1(C)C (some centres not stated) | 100% (inactive)
16 | Cn1cc(C(=O)c2nc(-c3c[nH]c4ccc(Br)cc34)no2)c2cc(F)ccc21 | 103% (inactive)
17 | COc1ccc(-n2nc(C)c3c(Nc4ccc(NC(=O)Nc5cccc(C(F)(F)F)c5)cc4)ncnc32)cc1 | -47.4% (active)
18 | CC(C)C1=C[C@@]23CC[C@@H]4[C@](C)(CCC[C@@]4(C)C(=O)N4CCCNCC4)[C@H]2C[C@@H]1[C@H]1C(=O)CCC(=O)[C@H]13 | 104% (inactive)
19 | C#CCOc1ccc2ncnc(N3CCC(NC(=O)CCl)CC3)c2c1 | 45.8% [8.25 µM] (inactive)
20 | Cc1ccc(NC(=O)/C=C/c2ccccc2)c(C(N)=O)c1 | 60.7% (inactive)
21 | COc1ccc(/C=C\c2cc(OC)c(OC)c(OC)c2)cc1OC(=O)c1cccc(Cn2cc(CCOC(=O)[C@H](N)Cc3cn(C)c4ccccc34)nn2)c1 | 15.7% (inactive)
22 | O=C1c2ccccc2C(=O)c2c1ccc1[nH]c(-c3cccs3)nc21 | 99.9% (inactive)
23 | CN1CCN(Cc2ccc(NC(=O)c3cncc(C#Cc4cncn5ccnc45)c3)cc2C(F)(F)F)CC1 | 87.5% (inactive)
24 | CC(C)(C)c1cc(/C=N\NC(=O)/C=C/C=C/c2ccc3c(c2)OCO3)c(O)c(C(C)(C)C)c1 | 85.4% (inactive)
25 | CCCc1cc(=O)n2c(C(=O)Nc3ccc(F)cc3)c(C(=O)Nc3ccc(F)cc3)sc2n1 | 17.6% [30 µM] (inactive)
26 | O=C(O)COc1ccc(Cl)cc1C1CCCCC1 | 106% (inactive)
27 | NC(=O)c1cc(Br)ccc1NC(=O)/C=C/c1ccccc1 | 65.7% (inactive)
28 | Cc1nn(-c2ccc(F)cc2)c2ncnc(Oc3ccc(NC(=O)Nc4ccc(Cl)c(C(F)(F)F)c4)cc3)c12 | 106% (inactive)

Row | Structure (SMILES) | growth
29 | CSc1nc(-c2cccc(NC(=O)CCl)c2)c(C#N)c(=O)n1C | 53% (inactive)
30 | CCCCN(CCCC)CCCn1c(-c2ccccc2)ccc1-c1ccccc1 | 72.7% (inactive)
31 | Cc1c(/C=C/[N+](=O)[O-])ccc2c1[nH]c1ccccc12 | 73.2% (inactive)
32 | c1ccc(Cn2cc(-c3nc4ccccc4s3)c3cccnc32)cc1 | 104% (inactive)
33 | O=C(N/N=C/c1c[nH]c2ccccc12)c1cc(-c2ccccc2)on1 | 97.9% (inactive)
34 | CCCn1c(=O)[nH]c(N)c([C@H]2c3ccccc3Oc3[nH]c(=O)n(CCC)c(=O)c32)c1=O | 82.7% (inactive)
35 | CC(=O)O[C@H]1[C@@H]2OC(=O)C(CSc3ccccc3)[C@@H]2C[C@H]2O[C@]2(C)CC/C=C(\C)CCC[C@@H]1C (some centres not stated) | 61.4% (inactive)
36 | O=C1Nc2ccc(Br)cc2C12Oc1ccccc1C1CC(c3ccc(F)cc3)=NN12 (configuration not stated) | 105% (inactive)
37 | C=C1c2nc3ccccc3n2C=C(c2cccc(Cl)c2)N1Cc1ccc(OC)cc1 | 35.5% (inactive)
38 | C#CC(F)(F)[C@]1(O)CC[C@H]2[C@@H]3CCC4=CC(=O)CCC4=C3[C@@H](c3ccc(C(C)=O)cc3)C[C@@]21C | -41% (active)
39 | CC(=O)O[C@H]1CC[C@]2(C)[C@H]3CC=C4[C@@H]5CC(C)(C)CC[C@]5(C(=O)NCCNCCNCCN)CC[C@@]4(C)[C@]3(C)CC[C@H]2C1(C)C | -56.3% (active)
40 | COc1ccc(-c2cc(NC(=O)Nc3ccc4ncsc4c3)no2)cc1 | 99.1% (inactive)
41 | CCN(CC)c1ccc(-c2cc(-c3cc(OC)c(OC)c(OC)c3)nc(N3CCOCC3)c2C#N)cc1 | 0.298% (active)
42 | CC1=CC(=NN=c2cc(C)n([O-])c(C)c2)C=C(C)[N+]1=O | 79.3% (inactive)
43 | Cc1ccc2oc(=O)cc(C3c4ccc([nH]4)C(c4cc(=O)oc5ccc(C)cc45)c4ccc([nH]4)C(c4cc(=O)oc5ccc(C)cc45)c4ccc([nH]4)C(c4cc(=O)oc5ccc(C)cc45)c4ccc3[nH]4)c2c1 (configuration not stated) | -58.9% (active)
44 | COc1cc2c(cc1-c1c(C)noc1C)ncc1nc(C3CCOCC3)n([C@@H](C)COC(F)F)c12 | 49.6% (inactive)
45 | Cc1[nH]c(-c2cc(N)ccc2Cl)c2c1C(=O)CCCC2 | 40.1% (inactive)
46 | O=S(=O)(Nc1ccc(Br)c(Cl)c1)c1ccc(-c2cnc(C3CC3)o2)cc1 | 39% (inactive)
47 | C=CC(=O)Nc1cccc(-c2nc(SC)nc(NCCN3CCOCC3)c2C#N)c1 | 87.5% (inactive)
